We go through eight compounds from PubChem BioAssay.

Molecules are shown by their SMILES. The source made the active and inactive calls.

In assay [1] the target is Albumin (Bos taurus) (UniProt P02769). Kind of assay: bovine serum albumin binders on microarray, profiling panel, artefact control for SMM control protein annotation, biochemical, small-molecule microarray, Alexa647 label, 635/667 nm fluorescence (AID 1118).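 Further: score merges 667 nm emission intensity and signal-to-noise per printed compound spot.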 To be noted: BSA-A647 binding, fluorescence 635 nm, higher = more signal.
Sequence of Albumin (Bos taurus) (P02769 whole entry, looked up): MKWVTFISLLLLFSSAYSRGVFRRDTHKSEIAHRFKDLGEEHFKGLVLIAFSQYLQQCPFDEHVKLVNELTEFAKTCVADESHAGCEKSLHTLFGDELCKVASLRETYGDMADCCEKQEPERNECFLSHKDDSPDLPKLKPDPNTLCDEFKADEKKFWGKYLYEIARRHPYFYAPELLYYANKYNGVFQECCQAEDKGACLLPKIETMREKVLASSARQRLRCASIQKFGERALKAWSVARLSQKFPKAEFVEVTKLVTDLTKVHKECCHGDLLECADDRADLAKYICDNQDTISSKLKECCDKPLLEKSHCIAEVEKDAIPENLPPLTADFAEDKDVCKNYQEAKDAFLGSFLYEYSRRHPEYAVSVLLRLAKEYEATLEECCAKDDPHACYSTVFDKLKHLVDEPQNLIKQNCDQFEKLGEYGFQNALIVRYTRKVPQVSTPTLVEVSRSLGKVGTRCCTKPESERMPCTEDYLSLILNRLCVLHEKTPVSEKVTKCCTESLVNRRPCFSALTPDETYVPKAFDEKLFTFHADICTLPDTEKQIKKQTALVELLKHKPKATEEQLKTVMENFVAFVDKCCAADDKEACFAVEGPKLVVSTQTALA
Assay [2] is described as follows: small-molecule microarray binders of probe aXIP, primary screen, biochemical, NeuroSMM set, 635/667 nm fluorescence (AID 1119).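 Further: probe is the protein aXip251-270 applied at 1 µg/mL to compound-printed slides; binding of probe to printed compounds measured as 667 nm fluorescence plus signal to noise.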 Particulars: higher = more signal, called active from +8 up or from −8 down.
A short description of assay [3]: small-molecule binders of probe aNOTCH3, primary screen, biochemical, small-molecule microarray, 635/667 nm fluorescence (AID 1120).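 Further: probe is a biotin-tagged antibody raised against NOTCH3 rather than NOTCH3 protein; score merges spot fluorescence near 667 nm with spot signal to noise.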 To be noted: higher = more signal.
A short description of assay [4]: small-molecule binders of probe aNOTCH2, primary screen, biochemical, small-molecule microarray, 635/667 nm fluorescence (AID 1121).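 Further: score merges feature fluorescence read at 667 nm with its signal to noise.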 To be noted: higher = more signal.
Assay [5] addresses Carbonic anhydrase 2 (Homo sapiens) (UniProt P00918). Briefly: CAII small-molecule binders, profiling panel, biochemical, small-molecule microarray, Alexa647-labelled CAII (AID 1122). Particulars: CAII-A647 binding fluorescence, higher = more signal.
Assay [6] is described as follows: COS7 lysate on small-molecule microarray, probe aHis, 635 nm (AID 1123).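 Further: z-score combines 667nm fluorescence intensity with signal-to-noise per printed compound spot.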 Particulars: COS7 cell lysate, fluorescence, higher = more signal.
A short description of assay [7]: compound binding in COS7 lysate, probe aLAP1, primary screen, cell lysate, small-molecule microarray (AID 1124).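 Further: lysate comes from COS7 cells expressing LAP1 and is applied at 0.3 µg/mL; score merges spot fluorescence near 667 nm with signal-to-noise over triplicate slides.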 To be noted: probe aLAP1, fluorescence, higher = more signal.
Assay [8] concerns Sam68 (KHDRBS1). Kind of assay: Sam68 small-molecule binders, primary screen, biochemical, small-molecule microarray, 635 nm fluorescence (AID 1125).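 Further: score merges 667 nm channel intensity with signal to noise over triplicate slides.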 To be noted: small-molecule microarray binding, higher = more signal.
For assay [9], the system named is Chordin-like protein 2 (CHRDL2). Kind of assay: CHRDL2 small-molecule binders, primary screen, biochemical, small-molecule microarray, 635 nm fluorescence (AID 1126).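 Further: printed compound slides probed with Chrdl2 protein at 4 µg/mL for 1 h at 4 C; score merges 667 nm emission intensity with signal to noise over three replicate slides.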 To be noted: small-molecule microarray binding, fluorescence 635 nm; higher = more signal.
Assay [10] deals with Concanavalin-A (Canavalia ensiformis) (UniProt P02866). Kind of assay: ConA small-molecule binders, primary screen, artefact control for SMM control protein annotation, biochemical, small-molecule microarray, Alexa647 label, 635 nm (AID 1127).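 Further: z combines 667 nm emission intensity with signal-to-noise across three replicate slides.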 To be noted: ConA-A647 binding fluorescence, higher = more signal.
Sequence of Concanavalin-A (Canavalia ensiformis) (P02866 whole entry, looked up): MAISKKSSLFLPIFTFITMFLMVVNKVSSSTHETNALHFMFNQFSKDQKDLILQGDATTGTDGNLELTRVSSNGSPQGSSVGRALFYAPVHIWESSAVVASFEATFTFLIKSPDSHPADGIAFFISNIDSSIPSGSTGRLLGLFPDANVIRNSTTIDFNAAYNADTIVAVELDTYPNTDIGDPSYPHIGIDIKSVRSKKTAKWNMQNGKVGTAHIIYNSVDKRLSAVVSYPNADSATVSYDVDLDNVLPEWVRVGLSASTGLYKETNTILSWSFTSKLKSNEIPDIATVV
Assay [11] can be described thus: anti-His antibody binders, primary screen, artefact control for SMM control protein annotation, biochemical, small-molecule microarray, 635 nm fluorescence (AID 1128).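 Further: score merges feature fluorescence with signal-to-noise for each printed compound spot.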 Particulars: anti-His Alexa647 antibody binding, higher = more signal.
Assay [12] deals with Human papillomavirus type 1a E7 protein (residues 1-88). Briefly: HPV1a E7 small-molecule binders, primary screen, biochemical, small-molecule microarray, residues 1-88, 635 nm (AID 1129). Particulars: small-molecule microarray binding, fluorescence 635 nm; higher = more signal.
Assay [13] has as its target Focal adhesion kinase 1 (Homo sapiens) (UniProt Q05397). Briefly: small-molecule microarray binders of FAK, primary screen, biochemical, 635/667 nm fluorescence, BSA, DTT (AID 1130).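 Further: composite of spot emission at 667 nm and signal to noise over triplicate slides.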 To be noted: PTK2 binding, 635 nm fluorescence, higher = more signal.
Assay [14] concerns Fibrinogen (Alexa647-labelled). Briefly: fibrinogen binders on compound microarrays, profiling panel, artefact control for SMM control-protein annotation, biochemical, small-molecule microarray, 635/667 nm fluorescence (AID 1131).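 Further: z-score merges 667 nm fluorescence with per-spot signal-to-noise over triplicate slides.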 Particulars: fibrinogen-A647 binding fluorescence, higher = more signal.
For assay [15], the target named is Follistatin (Homo sapiens) (UniProt P19883). Briefly: follistatin binders on small-molecule microarrays, primary screen, biochemical, small-molecule microarray, 635/667 nm fluorescence (AID 1132). To be noted: FST binding, 635 nm fluorescence, higher = more signal.
Sequence of Follistatin (Homo sapiens) (P19883 whole entry, looked up): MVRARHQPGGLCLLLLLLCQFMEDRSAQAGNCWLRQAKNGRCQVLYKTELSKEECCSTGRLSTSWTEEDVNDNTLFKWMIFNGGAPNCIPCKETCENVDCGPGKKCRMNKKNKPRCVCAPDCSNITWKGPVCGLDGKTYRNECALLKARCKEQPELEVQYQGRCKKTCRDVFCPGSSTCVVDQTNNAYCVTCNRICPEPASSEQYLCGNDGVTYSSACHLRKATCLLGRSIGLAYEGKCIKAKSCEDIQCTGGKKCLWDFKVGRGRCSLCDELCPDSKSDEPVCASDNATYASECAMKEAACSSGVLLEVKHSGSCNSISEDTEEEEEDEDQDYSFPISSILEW
The target in assay [16] is Fibroblast growth factor 2 (Homo sapiens) (UniProt P09038). Briefly: FGF2 binders on small-molecule microarrays, primary screen, biochemical, small-molecule microarray, 635/667 nm fluorescence (AID 1133). To be noted: small-molecule microarray binding, FGF2, fluorescence 635/667; higher = more signal.
Sequence of Fibroblast growth factor 2 (Homo sapiens) (P09038 whole entry, looked up): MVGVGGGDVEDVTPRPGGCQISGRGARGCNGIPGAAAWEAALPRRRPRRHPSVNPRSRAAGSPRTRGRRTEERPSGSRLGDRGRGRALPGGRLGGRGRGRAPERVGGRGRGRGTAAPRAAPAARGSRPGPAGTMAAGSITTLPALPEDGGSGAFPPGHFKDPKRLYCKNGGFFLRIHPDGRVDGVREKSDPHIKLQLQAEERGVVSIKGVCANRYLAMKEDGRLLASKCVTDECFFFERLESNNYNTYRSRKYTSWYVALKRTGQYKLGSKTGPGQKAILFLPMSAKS
Assay [17] in a line: mitochondrial membrane potential change in A549 cells, profiling panel, cell-based, JC-1 fluorescence, basal, 24 h, 100 nL (AID 1138).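 Further: A549 lung adenocarcinoma cells under basal conditions with no added stimulus; test concentration not given here.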 Particulars: higher = more signal.
For assay [18], the system named is Lefty1. Kind of assay: Lefty1 binders on small-molecule microarrays, primary screen, biochemical, small-molecule microarray, 635/667 nm fluorescence (AID 1139). To be noted: small-molecule microarray binding, fluorescence 635/667; higher = more signal.
Assay [19] relates to wheat germ agglutinin (Triticum aestivum), Alexa647-labelled. Briefly: wheat germ agglutinin binders on compound microarrays, profiling panel, artefact control for SMM control-protein annotation, biochemical, small-molecule microarray, 635/667 nm fluorescence (AID 1140).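 Further: score merges 667 nm feature emission with signal to noise over triplicate slides.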 Particulars: WGA-A647 binding, 635 nm fluorescence, higher = more signal.
In assay [20] the target is Luciferin 4-monooxygenase (Photinus pyralis) (UniProt P08659). Kind of assay: firefly luciferase enzyme inhibitors, primary screen, biochemical, luminescence, purified enzyme, 2006 set (AID 1141).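 Further: cell-free assay with purified firefly luciferase at 100 ng per well in PBS; test concentration not given here.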 Particulars: SteadyGlo luminescence, 30 min, higher = more signal, called active from +8 up or from −8 down.
Sequence of Luciferin 4-monooxygenase (Photinus pyralis) (P08659 whole entry, looked up): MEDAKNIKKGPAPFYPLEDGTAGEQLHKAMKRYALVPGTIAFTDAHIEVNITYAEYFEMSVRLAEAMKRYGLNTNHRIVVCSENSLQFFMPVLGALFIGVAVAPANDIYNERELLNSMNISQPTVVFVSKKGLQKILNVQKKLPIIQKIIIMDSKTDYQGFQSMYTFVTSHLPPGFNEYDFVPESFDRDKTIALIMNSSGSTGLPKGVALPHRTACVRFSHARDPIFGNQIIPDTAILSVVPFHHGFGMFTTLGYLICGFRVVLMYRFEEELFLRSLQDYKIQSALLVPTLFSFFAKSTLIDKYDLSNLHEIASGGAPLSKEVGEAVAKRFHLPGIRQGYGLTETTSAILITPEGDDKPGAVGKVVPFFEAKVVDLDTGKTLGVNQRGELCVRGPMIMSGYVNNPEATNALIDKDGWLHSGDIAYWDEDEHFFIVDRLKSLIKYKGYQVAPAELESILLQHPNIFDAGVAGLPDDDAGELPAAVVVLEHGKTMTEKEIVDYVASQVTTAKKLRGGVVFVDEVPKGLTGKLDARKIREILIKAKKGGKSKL

Sequence of Focal adhesion kinase 1 (Homo sapiens) (Q05397 whole entry, looked up): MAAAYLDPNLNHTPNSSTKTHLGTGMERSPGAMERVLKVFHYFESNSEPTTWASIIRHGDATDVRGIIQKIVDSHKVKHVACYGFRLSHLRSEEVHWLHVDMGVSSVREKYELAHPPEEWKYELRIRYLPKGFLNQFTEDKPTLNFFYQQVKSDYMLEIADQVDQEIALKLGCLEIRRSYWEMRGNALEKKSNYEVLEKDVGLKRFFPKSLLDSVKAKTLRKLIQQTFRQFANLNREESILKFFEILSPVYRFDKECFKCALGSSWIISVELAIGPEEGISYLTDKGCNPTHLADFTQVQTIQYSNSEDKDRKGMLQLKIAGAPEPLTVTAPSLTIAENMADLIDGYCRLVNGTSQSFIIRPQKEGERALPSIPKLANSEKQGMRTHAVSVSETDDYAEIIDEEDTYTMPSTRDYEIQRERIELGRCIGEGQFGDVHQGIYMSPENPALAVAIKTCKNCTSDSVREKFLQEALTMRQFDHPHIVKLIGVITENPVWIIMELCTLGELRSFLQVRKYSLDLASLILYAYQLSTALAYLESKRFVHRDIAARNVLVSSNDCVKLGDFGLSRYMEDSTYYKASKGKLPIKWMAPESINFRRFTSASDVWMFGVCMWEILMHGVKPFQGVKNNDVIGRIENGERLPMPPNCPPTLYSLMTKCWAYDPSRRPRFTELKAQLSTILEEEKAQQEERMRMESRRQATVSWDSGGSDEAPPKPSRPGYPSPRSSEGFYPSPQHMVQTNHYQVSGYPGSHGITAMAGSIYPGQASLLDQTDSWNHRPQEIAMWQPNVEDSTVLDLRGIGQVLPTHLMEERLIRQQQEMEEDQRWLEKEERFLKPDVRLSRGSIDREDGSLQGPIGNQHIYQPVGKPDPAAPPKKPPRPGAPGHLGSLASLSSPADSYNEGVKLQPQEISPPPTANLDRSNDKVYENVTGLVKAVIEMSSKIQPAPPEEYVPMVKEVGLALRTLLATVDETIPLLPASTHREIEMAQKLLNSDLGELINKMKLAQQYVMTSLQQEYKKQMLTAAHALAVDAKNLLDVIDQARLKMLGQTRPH

For the compound `C=C(CCCC)/C(=C/C[C@@H](OC(=O)c1ccncc1)c1ccc(CO)o1)c1cnc2ccccc2c1`, the composite z-score in [1] came out at 0.667; in assay [3] it was 0.382; in assay [4], 0.0626; in [5] it was 0.956; in assay [6] it was 2.33; in assay [7] it was 0.405. The composite z-score in assay [8] was 1.31; in assay [9] it was 1.45; in assay [10], 1.18; in [11], 1.24; in assay [12] it was 0.723; in assay [13] it was 1.64. The composite z-score in assay [14] came to 0.878; in assay [15], 1.46; in assay [16], 1.69; in assay [18], 1.65; in assay [19], 1.22. Besides, the composite Z-score in [2] was 1.04 (inactive). Further, the z-score in assay [17] is 0.146; in assay [20], -3.5 (inactive).
Consider `C[C@H]1C2[C@H](Cc3ccccc3)NC(=O)[C@]23C(=O)N[C@H](Cc2ccccc2)C(=O)N[C@@H](Cc2ccccc2)C(=O)NC/C=C\C/C=C/C3[C@@H]2O[C@]12C` (stereo not given in full), for which the composite z-score was 0.992 in assay [1]; 0.36 in [3]; -0.0942 in assay [4]; 0.742 in assay [5]; 0.0046 in [6]; 0.0901 in assay [7]. For the same compound, the composite z-score is -0.221 in assay [8]; 0.371 in [9]; -1.08 in assay [10]; 0.133 in [11]; -0.318 in assay [12]; 0.838 in assay [13]. Besides, the composite z-score in assay [14] was -1.84; in assay [15] it was 0.162; in [16], 0.0748; in [18], -0.0066; in [19], -0.125. For the same compound, in assay [2], the composite Z-score is 0.448 (inactive). In addition, the values for the z-score in assay [17] and in assay [20] were 0.298 and -1.06 (inactive), respectively.
On to `CCCC=C(CCC)[C@@H](NS(=O)(=O)c1ccc(-c2ccccc2)cc1)c1ccc(C(=O)OC)cc1`, for which the composite z-score is -0.0722 in assay [1]; -0.0846 in [3]; -0.0651 in assay [4]; -0.291 in [5]; 0.257 in assay [6]; 0.515 in [7]. Also, the composite z-score was -0.829 in assay [8]; -0.705 in [9]; 0.115 in [10]; 0.5 in assay [11]; -0.997 in assay [12]; -0.15 in assay [13]. The composite z-score in assay [14] was -0.285; in [15], -0.407; in assay [16], -0.624; in [18], -0.707; in assay [19] it was -0.153. Moreover, in [2], the composite Z-score was -0.682 (inactive). Also, the z-score in assay [17] was -2.58; in [20], 1.67 (inactive).
Turning to `C#C[C@H](O[Si](C#Cc1ccccc1)(C(C)C)C(C)C)c1ccccc1`, the composite z-score in assay [1] was 0.0778; in assay [3], -0.293; in [4], -0.0743; in assay [5], 0.564; in assay [6] it was 0.0271; in assay [7], 0.252. Further, the composite z-score is 0.0094 in assay [8]; -0.429 in [9]; -0.683 in assay [10]; 0.126 in assay [11]; -0.581 in assay [12]; -0.515 in assay [13]. The composite z-score in assay [14] is -0.664; in [15], -0.89; in [16], -0.487; in assay [18], -0.126; in assay [19], -0.242. Besides, the composite Z-score in assay [2] is 0.422 (inactive). The z-score in assay [17] was -1.47; in assay [20] it was 0.645 (inactive).
With `COCCOC(=O)N1C(=O)[C@@]2(c3cc(C#CCNC(N)=O)ccc31)[C@H](c1ccc(OCCO)cc1)N1[C@H](c3ccccc3)[C@H](c3ccccc3)OC(=O)[C@H]1[C@@H]2C(=O)N1CCCCCCC1`, the composite z-score was -0.208 in [1]; 0.255 in assay [3]; -0.0059 in assay [4]; 0.174 in [5]; 0.043 in assay [6]; 0.332 in assay [7]. The composite z-score in [8] is 0.82; in assay [9], 0.137; in assay [10], 0.669; in [11] it was -0.347; in [12], 0.718; in assay [13], 0.422. In addition, the composite z-score in assay [14] turned out to be 0.355; in assay [15], 1.35; in assay [16] it was 0.117; in assay [18] it was 0.854; in [19], 0.884. Also, the composite Z-score in [2] was -0.333 (inactive). Besides, the results for the z-score in assay [17] and in [20] were -0.99 and -1.45 (inactive), respectively.
With `C[C@@H]1CC[C@H]2C(=O)N3CCC[C@H]3C(=O)N2[C@H]1c1ccc(Br)cc1`, the composite z-score in assay [1] is -0.295; in [3] it was -0.261; in [4], -0.174; in assay [5], -0.213; in assay [6] it was 0.233; in [7] it was 0.123. The composite z-score in assay [8] is -0.0235; in assay [9], 0.536; in assay [10] it was -0.377; in assay [11], 0.136; in assay [12], -0.366; in assay [13], 0.335. Also, the composite z-score in assay [14] was 0.0658; in assay [15] it was 0.162; in assay [16], 0.36; in assay [18] it was 0.724; in assay [19], -0.169. Besides, the composite Z-score in assay [2] was 0.734 (inactive). The z-score in assay [17] is 1.68; in assay [20], -1.02 (inactive).
Consider `CO[C@H]1COC(=O)[C@H](Cc2ccccc2)NC(=O)CC=C[C@@H](C)[C@H](OC)COC(=O)CC=C[C@@H]1C`, for which the composite z-score in assay [1] was -0.108; in assay [3], 0.0319; in assay [4], -0.0211; in [5], -0.142; in assay [6] it was 0.199; in assay [7], -0.47. Further, the composite z-score in assay [8] was 0.588; in assay [9], 0.53; in [10], 0.296; in [11], 0.809; in assay [12], 0.779; in [13], -0.237. Further, the composite z-score in [14] was 0.256; in assay [15], 0.424; in assay [16], 0.144; in assay [18] it was 0.492; in [19] it was -0.12. The composite Z-score in assay [2] is -0.225 (inactive). Besides, the z-score in [17] was 1.64; in [20] it was -1.27 (inactive).
For the compound `CCOC(=O)C[C@H]1[C@H](OC(=O)c2cc3ccccc3oc2=O)[C@@H](NC(=O)c2ccc3ccccc3c2)c2cc(OCCCO)ccc2N1C(=O)c1ccc2ccccc2n1`, the composite z-score in [1] is 0.668; in assay [3] it was 0.0842; in assay [4] it was -0.122; in assay [5], 0.426; in [6] it was 0.193; in assay [7] it was 0.155. The composite z-score in assay [8] was determined as 0.325; in assay [9], 0.731; in assay [10], 0.536; in assay [11], 0.322; in [12], 1.04; in [13], 0.0147. For the same compound, the composite z-score in [14] worked out at 0.973; in [15] it was 0.986; in assay [16] it was 0.927; in [18], 0.488; in assay [19] it was 1.05. For the same compound, the composite Z-score in [2] was 0.575 (inactive). Also, the figures for the z-score in assay [17] and in [20] were 1.33 and -0.233 (inactive), respectively.
